By AC50 is commonly meant the midpoint of the concentration-response curve, whichever way the signal moves.

“And” between values parts separate entries of the source, which are not always exact repeats. Equal entries are not always repeated. Some compounds were tested as several samples or in several runs, with calls that do not always agree. The source made the active and inactive calls. The calls were made as follows: active = hit-call score of the fitted dose curve at least 0.9, where 1 is the maximum; inactive = score below 0.9.

This passage reports outcome and AC50 results from PubChem BioAssay (EPA / NIEHS).

Read-out in experiment [1]: Monokine induced gamma interferon (MIG), CXCL9 (gene 4283)
As to the kind of experiment: BSK_KF3CT_MIG: BioMAP Diversity Plus: KF3CT Assay for Monokine induced gamma interferon (MIG) Biomarker Activity (AID 2284248). Particulars: primary human keratinocytes with fibroblasts. An outline of the steps:
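Human keratinocyte plus foreskin fibroblast primary co-culture dosed with test chemical for 24 h; MIG level measured by ELISA and fitted in the positive direction against DMSO as baseline.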

Read-out in experiment [2]: Collagen I, COL1A1 (gene 1277)
Nature of the experiment: BSK_hDFCGF_CollagenI: BioMAP Diversity Plus: hDFCGF Assay for Collagen I Biomarker Activity (AID 2284250). Particulars: primary human foreskin fibroblasts. Summed up:
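ELISA read-out of Collagen I in human dermal foreskin fibroblast cultures, 24 h after dosing. Gain of signal versus DMSO vehicle defines activity.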

Read-out in experiment [3]: Plasminogen activator inhibitor-1 (PAI1), SERPINE1 (gene 5054)
As to the kind of experiment: BSK_KF3CT_PAI1: BioMAP Diversity Plus: KF3CT Assay for Plasminogen activator inhibitor-1 (PAI1) Biomarker Activity (AID 2284252). The note with it: primary human keratinocytes with fibroblasts. Summed up: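 Keratinocyte + dermal fibroblast co-culture (human primary); 24 h post-dose; PAI-1 by ELISA; gain-of-signal fit vs DMSO control.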

Read-out in experiment [4]: Interleukin-8 (IL8), CXCL8 (gene 3576)
Nature of the experiment: BSK_KF3CT_IL8: BioMAP Diversity Plus: KF3CT Assay for Interleukin-8 (IL8) Biomarker Activity (AID 2284254). The note with it: primary human keratinocytes with fibroblasts. An outline of the steps:
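Human primary keratinocyte plus foreskin fibroblast co-culture dosed with test chemicals; IL-8 measured by ELISA 24 h after dosing. Activity fitted in the positive direction relative to DMSO negative control.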

Read-out in experiment [5]: Intercellular Adhesion Molecule 1 (ICAM1), ICAM1 (gene 3383)
Nature of the experiment: BSK_BE3C_ICAM1: BioMAP Diversity Plus: BE3C Assay for Intercellular Adhesion Molecule 1 (ICAM1) Biomarker Activity (AID 2284278).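 Also: cell-surface ICAM-1 protein level quantified by ELISA.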 The note with it: primary human bronchial epithelial cells. An outline of the steps: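 ELISA read-out of ICAM-1 on human lung bronchial epithelial primary cells, 24 h post-dosing; positive-direction curve fit, DMSO = baseline. SRB total-protein staining of parallel cultures flagged overt cytotoxicity.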

Read-out in experiment [6]: Interferon-inducible T-cell alpha chemoattractant (ITAC), CXCL11 (gene 6373)
Nature of the experiment: BSK_BE3C_ITAC: BioMAP Diversity Plus: BE3C Assay for Interferon-inducible T-cell alpha chemoattractant (ITAC) Biomarker Activity (AID 2284279). The note with it: primary human bronchial epithelial cells. An outline of the steps:
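The assay measures I-TAC levels by ELISA in human primary bronchial epithelial cell cultures 24 hours after chemical treatment. Values reflect signal increase over the DMSO baseline.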

Read-out in experiment [7]: Interleukin-8 (IL8), CXCL8 (gene 3576)
As to the kind of experiment: BSK_BE3C_IL8: BioMAP Diversity Plus: BE3C Assay for Interleukin-8 (IL8) Biomarker Activity (AID 2284280). The note with it: primary human bronchial epithelial cells. An outline of the steps:
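Primary human bronchial epithelial cells (BE3C system) were exposed to test chemical for 24 h, and IL-8 levels were then measured by ELISA. Activity was fitted in the positive (gain-of-signal) direction against a DMSO negative-control baseline.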

Read-out in experiment [8]: Epidermal growth factor receptor (EGFR), EGFR (gene 1956)
As to the kind of experiment: BSK_BE3C_EGFR: BioMAP Diversity Plus: BE3C Assay for Epidermal growth factor receptor (EGFR) Biomarker Activity (AID 2284281). The note with it: primary human bronchial epithelial cells. Summed up: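 Human primary bronchial epithelial cells were exposed to compound for 24 h, and cell-surface EGFR was then quantified by ELISA. Activity was fitted in the positive direction against the DMSO vehicle baseline.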

Read-out in experiment [9]: Collagen III, COL3A1 (gene 1281)
Nature of the experiment: BSK_MyoF_CollagenIII: BioMAP Diversity Plus: MyoF Assay for Collagen III Biomarker Activity (AID 2284239). The note with it: primary human lung fibroblasts. An outline of the steps:
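Human lung fibroblasts were dosed with chemicals and, 24 hours later, collagen III was measured by ELISA. Activity was fitted in the positive direction against the DMSO negative-control baseline.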

Read-out in experiment [10]: Interleukin 17F (IL17F), IL17F (gene 112744)
Nature of the experiment: BSK_BT_xIL17F: BioMAP Diversity Plus: BT Assay for Interleukin 17F (IL17F) Biomarker Activity (AID 2284243). The note with it: primary human B cells with PBMC. Summed up: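 B cell/PBMC co-culture (human primary), 24 h compound exposure; sIL-17F by Luminex xMAP; gain-of-signal fit vs DMSO baseline.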

Read-out in experiment [11]: Actin alpha 1 (ACTA1), ACTA1 (gene 58)
Nature of the experiment: BSK_MyoF_ACTA1: BioMAP Diversity Plus: MyoF Assay for Actin alpha 1 (ACTA1) Biomarker Activity (AID 2284244). Particulars: primary human lung fibroblasts. An outline of the steps: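 ELISA read-out of a-SMA in primary human lung fibroblast cultures, 24 h post-dosing. Activity scored in the positive direction versus DMSO baseline.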

Read-out in experiment [12]: Interleukin 2 (IL2), IL2 (gene 3558)
Nature of the experiment: BSK_BT_xIL2: BioMAP Diversity Plus: BT Assay for Interleukin 2 (IL2) Biomarker Activity (AID 2284245). Particulars: primary human B cells with PBMC. Summed up: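 Readout: supernatant IL-2 via Luminex xMAP after 24 h chemical dosing of a B cell/PBMC primary human co-culture. DMSO serves as negative control and baseline; increases in signal were fitted.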

Read-out in experiment [13]: Basic fibroblast growth factor (bFGF), FGF2 (gene 2247)
As to the kind of experiment: BSK_MyoF_bFGF: BioMAP Diversity Plus: MyoF Assay for Basic fibroblast growth factor (bFGF) Biomarker Activity (AID 2284246). Particulars: primary human lung fibroblasts. Summed up: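 Primary human lung fibroblast culture, 24 h compound exposure; ELISA read-out of bFGF. Positive-direction fit vs DMSO baseline. Cytotoxicity: SRB stain (0.1% SRB, 10% TCA fixation, 560 nm) in parallel wells.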

Read-out in experiment [14]: Collagen IV, COL4A1 (gene 1282)
Nature of the experiment: BSK_MyoF_CollagenIV: BioMAP Diversity Plus: MyoF Assay for Collagen IV Biomarker Activity (AID 2284247). The note with it: primary human lung fibroblasts. Summed up: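 ELISA read-out of Collagen IV in lung fibroblast cultures, 24 h post-dosing; gain of signal relative to DMSO vehicle baseline defines activity.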

Read-out in experiment [15]: Plasminogen activator inhibitor-1 (PAI1), SERPINE1 (gene 5054)
As to the kind of experiment: BSK_MyoF_PAI1: BioMAP Diversity Plus: MyoF Assay for Plasminogen activator inhibitor-1 (PAI1) Biomarker Activity (AID 2284256).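 Also: PAI-1 protein level measured by ELISA in fibroblast cultures; PAI-1 read 24 h after compound addition.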 Particulars: primary human lung fibroblasts. Summed up:
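ELISA read-out of PAI-1 from primary human lung fibroblast cultures 24 h after dosing; gain-of-signal fit versus DMSO control.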

Read-out in experiment [16]: Interleukin-8 (IL8), CXCL8 (gene 3576)
As to the kind of experiment: BSK_MyoF_IL8: BioMAP Diversity Plus: MyoF Assay for Interleukin-8 (IL8) Biomarker Activity (AID 2284261). The note with it: primary human lung fibroblasts. An outline of the steps:
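ELISA read-out of IL-8 from primary human lung fibroblasts, 24 h post-dose; positive-direction curve fitting relative to DMSO vehicle baseline.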

The nature of experiment [17]: BSK_MyoF_SRB: Viability Assessment in the BioMAP Diversity Plus: MyoF Assay (AID 2284267).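 Also: total protein by SRB absorbance in parallel cultures as cytotoxicity measure; cells assessed 24 h after compound addition.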 The note with it: primary human lung fibroblasts. Summed up:
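Lung fibroblast cultures, 24 h post-dose; fix 10% TCA, stain 0.1% SRB, read 560 nm. Signal = total protein as cytotoxicity measure; fitted relative to DMSO negative control.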

Read-out in experiment [18]: Matrix Metallopeptidase 1 (MMP1), MMP1 (gene 4312)
Nature of the experiment: BSK_MyoF_MMP1: BioMAP Diversity Plus: MyoF Assay for Matrix Metallopeptidase 1 (MMP1) Biomarker Activity (AID 2284268). Particulars: primary human lung fibroblasts. An outline of the steps: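 ELISA readout of MMP1 in primary human lung fibroblast cultures, 24 h post-dosing. Gain of signal versus DMSO vehicle control defines activity. Parallel SRB staining (0.1% after 10% TCA fixation, 560 nm) flags overt cytotoxicity.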

Read-out in experiment [19]: TIMP metallopeptidase inhibitor 1 (TIMP1), TIMP1 (gene 7076)
Nature of the experiment: BSK_MyoF_TIMP1: BioMAP Diversity Plus: MyoF Assay for TIMP metallopeptidase inhibitor 1 (TIMP1) Biomarker Activity (AID 2284269). The note with it: primary human lung fibroblasts. An outline of the steps: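 TIMP-1 levels were determined by ELISA in human lung fibroblasts treated for 24 h. DMSO served as negative control and baseline for upward curve fitting.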

Take `CC(=O)[C@H]1CC[C@H]2[C@@H]3CC=C4C[C@@H](O)CC[C@]4(C)[C@H]3CC[C@]12C`: the outcome in experiment [1], in experiment [3], in experiment [4], in [5], in experiment [6] and in experiment [7] was inactive. Also, in experiment [8], the outcome was inactive. Besides, the AC50 is 5.65 µM (active) and 9.87 µM (active) in experiment [2]; 3.88 µM (active) in experiment [3].

As to `CC(=O)OCCC(C)CC(C)(C)C` (stereo unspecified), the outcome in experiment [1], in experiment [2], in [3], in experiment [4], in experiment [5] and in experiment [6] was inactive. Moreover, the result in experiment [7] and in [8] was inactive.

For the compound `O=C1CCCCCCCCCCCCCCO1`, the AC50 in [9] is 20 µM (active); in [10], 31.2 µM (active); in experiment [11], 13.9 µM (active); in experiment [12] it was 32.9 µM (active); in experiment [18], 20 µM (active). For the same compound, the result in experiment [13], in experiment [14], in experiment [15], in experiment [16], in [17] and in [19] was inactive.

In the case of `OC1OC[C@@H](O)[C@H](O)[C@H]1O` (stereo partly specified), the result in [1], in experiment [2], in [3], in [4], in [5] and in experiment [6] was inactive. For the same compound, the result in experiment [7] and in experiment [8] was inactive.

On to `CC[Si](OC(C)=O)(OC(C)=O)OC(C)=O`, for which the outcome in experiment [1], in experiment [2], in experiment [3], in experiment [4], in experiment [5] and in experiment [6] was inactive. Further, the result in experiment [7] and in experiment [8] was inactive.

Turning to `OC[C@H]1O[C@H](O[C@]2(CCl)O[C@H](CCl)[C@@H](O)[C@@H]2O)[C@H](O)[C@@H](O)[C@H]1Cl`, the outcome in experiment [1], in experiment [2], in [3], in experiment [4], in experiment [5] and in [6] was inactive. Also, the outcome in experiment [7] and in [8] was inactive.

As for `CC(=O)/C=C/C1=C(C)CCCC1(C)C`, the outcome in experiment [9], in experiment [10], in [11], in experiment [12], in [13] and in experiment [14] was inactive. For the same compound, the result in experiment [15], in [16], in experiment [17], in experiment [18] and in experiment [19] was inactive.

Consider `Nc1cc([N+](=O)[O-])ccc1O`, for which the result in [1], in experiment [2], in experiment [3], in experiment [4], in [5] and in [6] was inactive. The outcome in experiment [7] and in experiment [8] was inactive.
